PERK inhibitor = blocks human PERK kinase; Q9NZJ5; CHO PERK-DD fusion, SEAP luminescence translation reporter; inhibition, % at 5.6 µM; 220,000 compounds, 0.17% hits; AID 1416;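 active means inhibition above the mean inhibition of all tested compounds plus 3 SD, set separately per screening campaign, cut at about 2.9% in these data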;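 further: PERK kinase domain activated by AP20187 dimerizer at 100 nM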
Target sequence (Q9NZJ5 whole entry, looked up, the tested form may be a part): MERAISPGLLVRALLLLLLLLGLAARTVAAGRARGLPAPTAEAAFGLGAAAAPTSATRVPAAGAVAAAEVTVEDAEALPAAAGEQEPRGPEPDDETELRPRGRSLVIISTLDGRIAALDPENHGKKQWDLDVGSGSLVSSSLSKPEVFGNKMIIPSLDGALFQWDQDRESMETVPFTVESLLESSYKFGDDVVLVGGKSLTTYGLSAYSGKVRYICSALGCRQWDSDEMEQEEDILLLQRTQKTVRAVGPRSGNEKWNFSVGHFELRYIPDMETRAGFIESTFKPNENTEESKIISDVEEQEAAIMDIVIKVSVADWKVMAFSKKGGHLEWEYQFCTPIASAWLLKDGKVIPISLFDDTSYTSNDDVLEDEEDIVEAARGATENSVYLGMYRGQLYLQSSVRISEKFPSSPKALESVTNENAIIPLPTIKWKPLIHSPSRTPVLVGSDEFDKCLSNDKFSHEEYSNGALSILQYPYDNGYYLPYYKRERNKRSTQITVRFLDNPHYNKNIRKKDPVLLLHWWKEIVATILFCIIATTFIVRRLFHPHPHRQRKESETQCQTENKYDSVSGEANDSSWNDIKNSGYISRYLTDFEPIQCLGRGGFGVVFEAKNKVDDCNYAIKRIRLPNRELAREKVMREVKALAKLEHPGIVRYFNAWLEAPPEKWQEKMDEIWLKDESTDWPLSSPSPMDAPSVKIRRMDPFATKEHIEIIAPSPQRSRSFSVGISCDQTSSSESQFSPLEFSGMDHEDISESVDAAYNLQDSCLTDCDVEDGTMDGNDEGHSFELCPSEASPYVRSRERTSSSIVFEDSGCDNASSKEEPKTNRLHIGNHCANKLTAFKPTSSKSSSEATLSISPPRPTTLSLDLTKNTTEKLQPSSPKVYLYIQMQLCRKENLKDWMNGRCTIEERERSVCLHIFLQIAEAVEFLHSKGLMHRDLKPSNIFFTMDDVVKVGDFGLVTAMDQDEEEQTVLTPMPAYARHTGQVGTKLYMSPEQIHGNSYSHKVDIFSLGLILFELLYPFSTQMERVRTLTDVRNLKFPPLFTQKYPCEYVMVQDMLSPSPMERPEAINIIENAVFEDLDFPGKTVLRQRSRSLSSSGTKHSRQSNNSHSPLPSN
Arbovirus inh = blocks arbovirus infection | arbovirus infection cell-based antiviral screen | 200,000 compounds, 0.37% hits | inhibition, % at 10 µM | AID 1251; in the data active means inhibition above about 30%
ROMK mod = human ROMK K+ channel modulation, primary screen; B-score at 10 µM; Tet-inducible ROMK, thallium flux fluorescence; actives lie on both sides; 130,000 compounds, 2% hits;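 active means signal ratio slope over the read window, or its plate-corrected B-score, at least 3 SD from the plate mean, either direction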;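 further: B-score of the F/F0 ratio slope over 7 to 12 s after thallium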
WT yeast gro inh = growth inhibition of WT yeast, mitochondrial fusion screen | mitochondrial fusion phenotypic screen, WT strain | inhibition, % at 10 µM | 190,000 compounds, 2.1% hits; in the data active means inhibition above about 58%; tested in S. cerevisiae
A number is an active result; - = inactive; . = no result shown. This is a sample that favours compounds with a hit; in the whole collection about 3.3% have one here.

SMILES	PERK inhibitor	Arbovirus inh	ROMK mod	WT yeast gro inh
Cc1nc(N2CCN(c3ccccc3)CC2)c2c3c(sc2n1)CCC3	.	-	.	74
CC(C)(C)c1ccc(NC(=O)COC(=O)c2ccc([N+](=O)[O-])s2)cc1	-	-	-	92
O=C(CSCc1ccc(Cl)cc1)Nc1ccccc1C(=O)N1CCOCC1	-	-	.	-
CC1CCCCC1NC(=O)CSc1nnc(COc2ccccc2Cl)o1 (centres undefined)	-	-	.	-
CCCCn1c(SCC(=O)N2CCN(c3ccccc3)CC2)nc2ccsc2c1=O	-	34	.	-
c1ccc(-c2csc3ncnc(N4CCc5ccccc5C4)c23)cc1	-	-	-	70
COc1ccc2[nH]c3c(NCCC4=CCCCC4)ncnc3c2c1	-	-	-	84
Cc1cccc(NC(=S)N=Nc2c(O)[nH]c3ccccc23)c1	-	-	-	59
CC(=O)Nc1cc(OC(C)=O)c2nonc2c1OC(C)=O	-	.	-4.2	.
CC(C)CCNC(=S)Nc1ccc(Br)cc1	-	-	-	68
CC(C)(C)c1ccc(/C=N/NC(=S)Nc2cccnc2)cc1	-	-	-	60
CCCn1c(SCC(=O)NC(C)(C)C)nnc1C(C)C	-	-	-	-
CCc1nnc(NS(=O)(=O)c2ccc(NC(=O)c3ccccc3)cc2)s1	-	.	-	.
Cc1cccc(/C=N/n2c(C)nnc2C)c1	3.1	-	.	-
COc1ccc(N2C(=O)c3ccccc3NC2c2ccc(OC)c(CSc3ccccn3)c2)cc1 (centres undefined)	-	-	.	-
C[n+]1c2n(c3ccccc31)N=C(c1ccc(-c3ccccc3)cc1)CS2	-	-	-	87
CCCOC(=O)C[N+](C)(C)CCOC1CC2CCC1(C)C2(C)C (centres undefined)	-	.	.	.
CCO[C@H]1OC(C(N)=O)=C[C@@H](c2csc3ccccc23)[C@@H]1CCCO	-	-	.	-
COc1ccc(C)cc1NC(=O)C(=O)NNC(=O)COc1ccc(Cl)cc1	-	-	7.1	-
Cc1ccc2nc(-c3cccnc3)cc(C(=O)N3CCN(c4ccc([N+](=O)[O-])cc4)CC3)c2c1	-	-	-	-
COC(=O)c1ccc(C(NC(=O)c2cccnc2)NC(=O)c2cccnc2)cc1	-	-	-	-
CCOc1ccc(-c2nnc3sc(-c4ccccc4OC)nn23)cc1	-	.	3.3	.
CC(C)C(=O)NC(=S)/C=C1/N(C)c2ccccc2C1(C)C	-	-	-	-
C[C@@H](C[C@@H](O)[C@H](O)C(C)(C)O)[C@@H]1CC[C@]2(C)C3=CC[C@H]4C(C)(C)C(=O)CC[C@]4(C)[C@H]3CC[C@@]12C	-	-	-	60
CCOCCCNC(=O)c1ccccc1Br	-	-	.	-
SMILES	PERK inhibitor	Arbovirus inh	ROMK mod	WT yeast gro inh
COc1ccc(CCN2C(=O)CS/C2=N\NC(=O)c2ccc(C(C)(C)C)cc2)cc1OC	-	-	.	-
COc1ccc(OC)c(S(=O)(=O)N2CCC(C(=O)NCc3ccccc3)CC2)c1	-	-	-	-
Cc1ccc(-n2ncc(C(=O)N3CCc4ccccc4C3)c2NC(=O)c2ccco2)cc1C	-	-	-	-
COc1ccc(-n2c(Cc3cccn3C)nnc2SCC(=O)Nc2cccc(Cl)c2)cc1	-	36.3	.	-
O=C(CSc1cccc2cccc(Cl)c12)NC1=NCCS1	-	-	-	-
O=C(CCn1c(=S)[nH]c2cc3c(cc2c1=O)OCO3)N1CCN(C2CCCCC2)CC1	-	.	.	.
CC(=O)N(CC(C)(C)CC=C(C)C)c1ccccc1	-	-	-	-
CCN(CC)c1nc(-c2ccccn2)nc(-c2ccccc2)c1C#N	-	-	-	80
CC1CCN(C(C)C(=O)Nc2ccccc2-c2ccccc2)CC1 (centres undefined)	-	-	.	60
O=C(COC(=O)c1ccc([N+](=O)[O-])s1)Nc1ccc(Cl)cn1	-	-	-	-
CCOC(=O)CSc1cc(CS(=O)c2ccc(Cl)cc2)nc(-c2ccccc2)n1 (centres undefined)	-	-	.	-
O=C(Oc1ccccc1Cl)c1ccc(-n2cncn2)nc1	-	-	.	-
CC(C)CCNC(=S)Nc1ccc([N+](=O)[O-])cc1	-	-	-	79
Nc1[nH]nc2nc(NCc3ccccc3)c3c(c12)CCN(Cc1ccccc1)C3	-	49	-	-
O=C1CC(c2cccc([N+](=O)[O-])c2)c2ccc3ccccc3c2N1 (centres undefined)	-	36	-	-
Cn1nc(C(F)(F)F)c(-c2ccccc2)c1NC(=O)CCC(=O)O	3.5	.	.	.
Cc1cc(OCCCCNC(C)C)cc(C(C)C)c1	-	-	-	-
O=C(CSCc1cccc(Cl)c1)Nc1ccccc1-c1ccccc1	-	-	-	64
COc1ccc(NC(=S)NNC(=O)COc2ccc(Cl)cc2Cl)cc1	-	-	.	69
O=C(Nc1ccc(OC(F)(F)F)cc1)Nc1cccc([N+](=O)[O-])c1	-	-	.	80
CCOc1ccccc1NC(=O)Cn1c(=O)n(-c2ccccc2)c(=O)c2oc3ccccc3c21	-	-	.	-
CC(NC(=O)Nc1ccc(Cl)c(Cl)c1)C(c1ccccc1)N1CCOCC1 (centres undefined)	-	-	-	75
O=C1C2CCCN2C(=O)N1CCCCN1CCN(CCO)CC1 (centres undefined)	-	-	-	-
CCOC(=O)c1cc(-c2ccc3c(c2)OCO3)nc2onc(C)c12	-	-	.	78
O=C(CN1CCN(c2ccccc2O)CC1)NCCCc1ccccc1	-	-	-	-
SMILES	PERK inhibitor	Arbovirus inh	ROMK mod	WT yeast gro inh
CCOC(=O)Cn1nc(C)n(-c2ccc(C)cc2)c1=O	-	-	.	-
CCOC(=O)c1ccc2ncc(C(=O)OCC)c(NCc3ccco3)c2c1	-	-	3.3	-
O=C(O)CSc1nc(-c2ccc(Cl)cc2)nc2c1oc1ccccc12	-	35	-	-
O=C(C1=C[C@H](c2csc3ccccc23)C[C@H](OCc2ccc(CO)cc2)O1)N1CCN(Cc2ccccc2)CC1	-	-	.	97
O=S(=O)(NCCc1csc(-c2ccc(C(F)(F)F)cc2)n1)c1ccc2c(c1)OCCO2	-	-	.	74
CC(C)=C(NC(=O)c1ccccc1Br)C(=O)NCCc1nc2ccccc2[nH]1	-	.	-	.
O=C(NNC(=O)c1ccccc1)C(=O)N1CCCCC1	3.1	-	-	-
COc1ccc(N/N=C(/C#N)S(=O)(=O)C(C)(C)C)cc1	-	-	-	-
c1ccc(CN(Cc2ccccc2)c2ncnc3c2nnn3Cc2ccccc2)cc1	-	.	.	.
COC(=O)c1ccc(CNC(=O)c2ccc(COc3ccccc3)cc2)cc1	-	-	-	-
CCOC(=O)c1ccc(N2C(=O)C3C(/C=C/c4ccccc4)OC4(C(=O)c5ccccc5C4=O)C3C2=O)cc1 (centres undefined)	-	73	-	-
c1ccc2c(c1)[nH]c1c(N3CCC4(CC3)OCCO4)ncnc12	-	-	-	-
COc1ccc(-n2c(Cc3cccn3C)nnc2SCC(=O)Nc2cccc(NC(C)=O)c2)cc1	-	-	.	-
CC(C)c1cc(N2CCC(=O)NC2=O)cc(C(=O)O)c1O	-	-	-	-
Cn1c(=O)c2c(ncn2CC(=O)N2CCN(c3ccc(F)cc3)CC2)n(C)c1=O	-	-	.	-
COCCn1c(Cc2ccccc2)nnc1SCc1nc2ccccc2c(=O)[nH]1	-	-	.	-
O=C(O)c1ccc(-c2ccccc2C(F)(F)F)o1	-	-	-	-
CC(C)C(=O)N1CCC(CN=Cc2c(O)n(C3CCCCC3)c(=O)n(C3CCCCC3)c2=O)CC1	-	-	-	77
C=CCn1c(SCC(=O)O)nnc1-c1cccs1	-	-	.	-

From PubChem
